# Arbovirus anti: blocks arbovirus infection | AID 1251 | arbovirus infection cell-based antiviral screen | actives 0.37% (n = 200,000) | inhibition, % at 10 µM; in the data active = inhibition above about 30%
# Bim-Mcl-1: inhibitors of Bim-Mcl-1 interaction, human; Bead-based flow cytometry, Bim peptide-Mcl-1 binding; inhibition, % at 10 µM; actives 0.1% (n = 190,000); AID 1009; in the data active = inhibition above about 40%
# Target sequence (Q07820 whole entry, looked up): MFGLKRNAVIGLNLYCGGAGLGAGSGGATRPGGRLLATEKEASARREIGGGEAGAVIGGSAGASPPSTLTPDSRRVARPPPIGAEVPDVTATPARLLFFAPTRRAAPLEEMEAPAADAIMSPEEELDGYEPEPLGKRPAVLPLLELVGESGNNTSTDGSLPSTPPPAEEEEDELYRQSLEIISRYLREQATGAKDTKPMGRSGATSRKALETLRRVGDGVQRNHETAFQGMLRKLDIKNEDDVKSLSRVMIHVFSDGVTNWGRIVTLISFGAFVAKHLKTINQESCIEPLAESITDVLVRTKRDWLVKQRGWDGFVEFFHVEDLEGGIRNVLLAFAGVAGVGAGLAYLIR
# Mcl1 Bid PPI: Mcl-1/Bid interaction inhibition. Q07820. TR-FRET Mcl-1/Bid-Dy647 peptide binding, 1536-well. inhibition, % at 21.7 µM. actives 0.97% (n = 220,000);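 active = compounds that cut the binding signal by more than half at the single screening dose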;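 note: His-tagged Mcl-1 with europium anti-His antibody binding Bid BH3 peptide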
# 14-3-3 Bad PPI: disrupts binding of bovine 14-3-3 zeta to phospho-Bad peptide; P63103; TR-FRET 14-3-3zeta/Dy647-pBad peptide displacement, 1 h; inhibition, % at 21.7 µM; actives 0.71% (n = 220,000); AID 781;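 active = inhibition above about 70%, limit read from the data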
# Target sequence (P63103 whole entry, looked up): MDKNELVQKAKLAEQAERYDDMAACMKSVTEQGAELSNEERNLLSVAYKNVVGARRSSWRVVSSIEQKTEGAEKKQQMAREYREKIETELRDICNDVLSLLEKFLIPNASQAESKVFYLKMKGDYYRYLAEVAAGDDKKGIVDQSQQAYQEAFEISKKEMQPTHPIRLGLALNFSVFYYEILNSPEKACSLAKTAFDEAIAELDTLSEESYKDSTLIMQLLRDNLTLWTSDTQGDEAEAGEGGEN
# Mcl1 Noxa PPI: Mcl-1/Noxa interaction inhibition. Q07820. TR-FRET Mcl-1/Noxa peptide binding, 2 h. inhibition, % at 21.7 µM. actives 1.5% (n = 220,000). AID 1022;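 active = compounds that cut the protein-peptide binding signal by more than 50% relative to plate controls in a single-dose test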;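 note: His-tagged Mcl-1 with rhodamine Noxa BH3 peptide and terbium anti-His antibody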
# A number is an active result; . = inactive; / = not tested or not shown; [ ] = another dose, or the depositor's remark. Compounds with a hit are over-represented: about 3% of the library has one in this group of screens.
SMILES,Arbovirus anti,Bim-Mcl-1,Mcl1 Bid PPI,14-3-3 Bad PPI,Mcl1 Noxa PPI
Cc1nc2ccccc2n1CC(=O)NC1CCCCCC1,/,/,.,.,.
O=C(Nc1nccs1)c1ccc(-c2ccc([N+](=O)[O-])cc2)o1,.,.,.,.,66
Cc1ccc(NC(=O)c2noc3c2CCC3)cc1C,.,.,.,.,54
OC(CNCc1ccccc1)Cn1ccc2ccccc21 (centres undefined),.,.,.,.,.
Cc1cc(C)cc(-n2c(SCC(=O)Nc3cccc(S(=O)(=O)NC4=NCCCCC4)c3)nc3ccccc3c2=O)c1,.,.,.,.,.
COc1ccc(/C=N/NC(=O)CN2CCSCC2)c(OC)c1,.,.,.,.,60.2
NNC(=O)Cn1nc2n(c1=O)-c1ccccc1SC2,/,/,.,.,.
CCOc1ccccc1NC(=O)CN1CCC(NC(=O)c2ccccc2)CC1,.,.,.,.,.
CC(=O)N1CCN(C(=O)CSc2nc3c(cnn3-c3ccccc3)c(=O)[nH]2)CC1,.,.,.,.,.
CSCCn1c(C(C)(C)C)cc(C(=O)O)c1C,/,/,.,.,.
O=C1CSC(=Nc2ccccc2)N1,.,.,.,.,.
O=C(CCN1CCc2ccccc2C1)Nc1cccc(F)c1,.,.,77.4,.,.
c1ccc(COc2ccc(OCCn3cncn3)cc2)cc1,.,.,.,.,.
Nc1ccc(N2CCCCC2)cc1N1CCCCC1,.,.,.,.,76
CC1=C(C)CC2(SC1)C(=O)N(c1ccccc1)N=C2N (centres undefined),.,.,.,.,.
O=C(O)/C=C\C(=O)Nc1ccc(Oc2ccccc2)cc1,.,.,.,.,.
COc1ccc(Cl)cc1NC(=O)CN(C1CCCCC1)S(C)(=O)=O,.,.,.,.,68.4
CC(=O)C(Cc1ccccc1)NC(=O)CN1CCN(Cc2ccccc2)CC1 (centres undefined),.,.,.,.,.
CC1=NNC(=O)C1CCC(=O)N/N=C(\C)c1ccccc1 (centres undefined),.,.,.,.,.
O=C(O)C1=C[C@@H](C2CCCCC2)C[C@@H](OCCCCO)O1,.,.,.,.,.
COc1cc(/C=C2\SC(N)=NC2=O)ccc1OCC(=O)Nc1ccc(C)cc1,.,.,61,97[fluorescence artefact?],.
O=C1Nc2ccccc2/C1=C/c1cnc(-c2ccccc2)[nH]1,/,/,.,.,65.1
CCN(CC)c1ccc(N=Cc2c(C)[nH]c3ccccc23)cc1,.,.,.,.,61
C/C(=N\NC(=O)c1cccc(Br)c1)c1cccc(NC(=O)c2ccc(C)o2)c1,.,.,.,.,.
CCOC(=O)C1(Cc2ccc(OC)cc2)CCN(C(=O)CCc2cccnc2)CC1,.,.,.,.,.
SMILES,Arbovirus anti,Bim-Mcl-1,Mcl1 Bid PPI,14-3-3 Bad PPI,Mcl1 Noxa PPI
c1ccc(Cc2nnc(-c3ccccc3)o2)cc1,.,.,.,.,.
CCOC(=O)c1sc(NC(=O)CC)c(C#N)c1C,.,.,.,.,.
COc1cccc2cc(/C(=N/O)c3ccccc3)oc12,.,.,.,.,.
CC(=O)NC(NC(=S)Nc1cccc(Br)c1)C(Cl)(Cl)Cl (centres undefined),/,/,.,.,.
COc1ccc(C(=O)Nc2ccccc2C(=O)NC(Cc2ccc(O)cc2)C(=O)NNC(=O)c2ccc(C)cc2)cc1 (centres undefined),.,.,57,79,.
CCCCN=CC1=C(O)CC(c2ccccc2)CC1=O (centres undefined),.,.,.,.,.
O=[N+]([O-])c1cccnc1N1CCN(c2ccc(F)cc2)CC1,.,.,.,.,.
Cc1ccn2c(-c3n[nH]c(=S)n3C)c(C)nc2c1,.,.,.,.,53.7
O=C1NC(=Nc2ccc(O)cc2)S/C1=C\C=C\c1ccco1,/,/,.,.,59.9
S=C(NCc1ccc(Cl)cc1)NC1CCN(Cc2ccccc2)CC1,.,.,74.5,.,.
O=C(/C=C/c1ccco1)Nc1sc2c(c1C(=O)O)CCC2,73.4,.,.,.,.
O=C(Nc1cccc(S(=O)(=O)NCc2ccco2)c1)c1cc(-c2ccccc2)nc2ccccc12,.,.,.,.,.
COc1ccc(Nc2cc(C)c3c(O)cccc3n2)cc1,/,/,.,.,77
CC1=CCC(C(=O)O)C(C(=O)Nc2ccc(-c3nc4ccc(C)cc4s3)cc2)C1 (centres undefined),/,/,.,.,.
CCOc1ccc(CCNC(=O)CCC(=O)Nc2ccc3nc(N4CCN(C)CC4)cc(C)c3c2)cc1OCC,.,.,.,91,.
CCn1c(-c2cc3c(C(F)(F)F)nn(C)c3s2)n[nH]c1=S,.,.,.,.,71.8
COc1cccc(C(=O)N2CCN(C3CCN(Cc4ccccc4)CC3)CC2)c1,.,.,.,.,.
COc1ccc(N2CCC(CNC(=S)Nc3cccc(OC)c3)C2)cc1 (centres undefined),.,.,.,.,75
CCOC(=O)C1CCN(Cc2ccc(O)c(OC)c2)CC1,.,.,.,84,.
CN(C)c1ccc(/C=N/NC(=O)c2nnn(-c3nonc3N)c2COc2ccc(F)cc2)cc1,/,/,.,.,59
N#Cc1sc2nc(-c3cccs3)cc(-c3ccc(F)cc3)c2c1N,36.6,.,.,.,.
CCCNC(=S)NCCN1CCCCC1,.,.,.,73,.
O=C(OCn1nnc2ccccc2c1=O)C1CCCCC1,.,.,.,.,54
Cc1ccc(-c2cc(-c3ccc(C)o3)nc(N)c2C#N)cc1,.,.,.,.,.
C=CCn1c(CCC(O)COCCCCC)n[nH]c1=S (centres undefined),/,/,.,.,.
SMILES,Arbovirus anti,Bim-Mcl-1,Mcl1 Bid PPI,14-3-3 Bad PPI,Mcl1 Noxa PPI
CCOC(=O)/C(C#N)=C/C1=C(N2CCOCC2)C(C)(C)OCC1,/,/,.,.,.
CCc1nnc(NC(=O)c2ccc(-c3ccc([N+](=O)[O-])cc3Cl)o2)s1,.,.,66,.,59
O=C1CS/C(=N\C(=O)N2c3ccccc3Sc3ccccc32)N1,.,.,.,.,69
CC(=O)N/C(=C\c1cccc([N+](=O)[O-])c1)C(=O)NC1CCCCC1,.,.,.,.,.
COc1ccc(OC)c(NC(=O)c2ccc(OC3CSC3)cc2)c1,.,.,.,.,.
C/C(=N/NC(=O)CNC(=O)c1ccncc1)c1ccco1,/,/,.,.,.
CC1CN(c2ccc(NS(=O)(=O)c3ccccc3)cc2C(=O)O)CC(C)O1 (centres undefined),/,/,.,.,.
CN(Cc1ccccc1)C(=O)CN1CCN(C(c2ccccc2)c2ccccc2)CC1,.,.,.,.,.
O=C(CSc1nc(NS(=O)(=O)c2ccccc2)cc(=O)[nH]1)Nc1ccc(Cl)cc1,.,.,.,.,.
CCCCn1c(N)c(N(CCOC)C(=O)CCc2ccc(OC)cc2)c(=O)[nH]c1=O,.,.,.,.,.
Cc1ccc(-n2nnnc2C(Cl)(Cl)c2nnnn2-c2ccc(C)cc2)cc1,.,.,.,.,53.3
O=C(CC(C(=O)O)c1c[nH]c2ccccc12)c1ccccc1 (centres undefined),.,.,82,.,.
O=C(NCCc1ccc(F)cc1)c1cc(-c2ccncc2)nc2ccccc12,/,/,.,.,.
